Results taken from PubChem BioAssay AID485313 (National Center for Advancing Translational Sciences (NCATS), 2010).
Among all 320,000 compounds or so, about 7,600 (2.4%) were called active. Entries that show only a call come without a potency. Inconclusive results (about 3%) are left out. This is one part of a sample in which actives are shown more often than they occur. Values without a mark were called inactive. Calls come from the whole dose curve; as a rule, active = well fitted activation curve with a large enough effect; inconclusive = small, poorly fitted or top-dose-only effect; inactive = no such curve, though single readings can be large or run the other way.

experiment: qHTS Assay for NPC1 Promoter Activators; conditions: Huh7 NPC1 promoter luciferase reporter, 24 h; series mostly up to 9.22 µM; note: nearly all actives have a fitted effect of over 60% in size;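 for activation: reporter is driven by a mutant NPC1 promoter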
Method in brief: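 Quantitative HTS used a cell-based reporter: Huh7 cells stably bearing the NPC1 promoter upstream of luciferase were treated with compounds for 24 h, and promoter activation was read as luminescence.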
Potency is the fitted concentration of half-maximal effect.

Compound	Potency	activation
COc1ccccc1N1CCN(/N=C\C(Br)=C\c2ccccc2)CC1	inactive	
Nc1ncnc2c1c(I)cn2[C@@H]1C[C@H](N)[C@@H](O)[C@H]1O		-21.1% [at 46.1 µM]
COc1ccccc1NC(=O)CSc1nnc(CNC(=O)c2ccccc2F)o1	inactive	
COc1ccc(NC(=O)CN(C)C(=O)c2cc(C3CC3)nn2-c2ccccc2)cc1	inactive	
CSc1nc2ccc(NC(=O)c3c(F)cccc3F)cc2s1	2510 nM (active)	
COc1ccc(N(CCC(=O)NCCc2ccccc2)S(=O)(=O)c2ccc(C)cc2C)cc1	inactive	
Cc1c(C)c(C)c(S(=O)(=O)N2CCC3(CC2)OCCO3)c(C)c1C	inactive	
CCN(c1ccccc1)S(=O)(=O)c1cc(C(=O)NCc2ccccn2)ccc1C	inactive	
Nc1ccc(N=Nc2ccccc2Cl)c(N)n1	3160 nM (active)	
CC(=O)Nc1cccc(C(=O)OCC(=O)c2ccc3c(c2)OCO3)c1	316 nM (active)	
Oc1ccc(N=Cc2sc3ccccc3c2Cl)cc1	inactive	
CCCCC(CC)C(=O)Nc1ccc(Cl)cn1 (stereo not given)	inactive	
O=C(COC(=O)c1ccc2c(c1)OCCO2)NCc1ccccc1	inactive	
CCOc1ccc(Nc2nc(Cl)nc(N3CCN(c4ccc(OC)cc4)CC3)n2)cc1	inactive	
COc1ccc(/C=N/Nc2nc3ccccc3c(=O)[nH]2)cc1	3160 nM (active)	
COCCn1c(=NC(=O)c2ccccc2[N+](=O)[O-])sc2cc(S(C)(=O)=O)ccc21	inactive	
Cc1nc(N)sc1N=Nc1c(C)n(C)n(-c2ccccc2)c1=O	inactive	
Cc1ccc(NC(=O)c2cccc(S(=O)(=O)N3CCCc4ccccc43)c2)nc1	inactive	
CCN(CC)S(=O)(=O)c1ccc(C)c(NC(=O)COc2ccc(Br)cc2Cl)c1	inactive	
CCC(=O)c1ccc(OCC(=O)Nc2ccc(N3CCCCC3)cc2)cc1	inactive	
O=C(Nc1ccc2oc(-c3ccccc3F)nc2c1)c1ccco1	1580 nM (active)	
O=C(Nc1ccccc1N1CCOCC1)c1ccncc1	inactive	

Compound	Potency	activation
Cc1ccc(/C(N)=N/OC(=O)COc2ccc(Cl)c(C)c2)cc1	inactive	
CC(C)Oc1ccc(S(=O)(=O)N2CCOCC2)cc1NC(=O)C1CCCC1	inactive	
C/C(CC(=O)Nc1cccc(F)c1)=N\NC(=O)C(=O)NC1CCCCC1	inactive	
CCOc1ccc(S(=O)(=O)N(CC(=O)NCC(F)(F)F)Cc2ccco2)cc1	inactive	
CCN(CC)C(=O)c1nc[nH]c1C(=O)N(C)Cc1ccccc1	inactive	
CCCC(=O)N(CCN1CCOCC1)c1nc2ccc(OCC)cc2s1	inactive	
C=CCNC(=O)c1ccc(C)c(Br)c1	inactive	
CC(NCc1ccccc1OC1CCCC1)c1ccccc1 (stereo not given)	inactive	
CC(=O)c1sc(NC(=O)CCCOc2ccccc2C)nc1C	inactive	
O=c1cc(CCl)nc2scc(-c3ccccc3)n12	inactive	
CCCN(C(=O)c1nc2nccc(C)n2n1)c1c(N)n(Cc2ccccc2)c(=O)[nH]c1=O	inactive	
Cc1ccc(NC(=O)Cc2nc(COC(=O)C(C)NS(=O)(=O)c3ccc(C)cc3)cs2)cc1 (stereo not given)	inactive	
CN(CC(=O)Nc1ccc(F)c(F)c1F)C(=O)C1CC(=O)N(C2CCCC2)C1 (stereo not given)	inactive	
COc1cccc(C(=O)NCCSc2ccc(Br)cc2)c1	inactive	
CCOc1ccc(-n2c(SCC(N)=O)nnc2-c2ccco2)cc1	inactive	
CCCCc1ccc(NC(=S)NCCCN2CCOCC2)cc1	inactive	
CCCCn1c(N)c(N(CCC(C)C)C(=O)COC(=O)c2cccnc2OCC)c(=O)[nH]c1=O	inactive	
Cc1ccc(NC(=O)Nc2ccc3oc(C)nc3c2)cc1	1120 nM (active)	
COc1ccc(OC)c(CN2CCN(C(=O)CNC(=O)c3cc(C)cc(C)c3)CC2)c1	inactive	
COc1ccc(CCNC(=O)CSc2nnc(CNC(=O)c3cccs3)o2)cc1OC	inactive	
CCc1cccc(NC(=O)COC(=O)c2cc(=O)c3ccccc3o2)c1	inactive	
N#Cc1ccc(OCC(=O)NC(=O)NC2CCS(=O)(=O)C2)cc1 (stereo not given)	inactive	

Compound	Potency	activation
O=C(CSc1nnc(-c2ccc([N+](=O)[O-])cc2)o1)Nc1ccccn1	708 nM (active)	
O=[N+]([O-])c1ccc(NC(=S)N2CCN(c3ccccn3)CC2)cc1	inactive	
Cc1ccc(OCCC(=O)Nc2ccc(S(=O)(=O)Nc3nccs3)cc2)cc1	inactive	
Nc1cccc(CCc2nc3ccccc3[nH]2)c1	inactive	
O=C(CSC(=S)N1CCCCC1)c1c(F)cccc1F	1120 nM (active)	
C=CCSc1ccc(S(=O)(=O)N2CCN(C)CC2)cn1	inactive	
O=S(=O)(c1ccc(Br)cc1)n1ccc2ccccc21	inactive	
Cc1ccc(Oc2cnn(-c3ccccc3)c(=O)c2Br)cc1	inactive	
O=C(Nc1ccnc(-c2ccncc2)n1)c1cccs1	inactive	
Cc1ccccc1NC(=O)Cc1nc(COC(=O)c2cccnc2Cl)cs1	inactive	
COc1ccc(S(=O)(=O)N2CCN(CC(=O)N3c4ccccc4CC3C)CC2)cc1OC (stereo not given)	inactive	
CC1(C)CN(c2ccc(-c3ccnc4ncnn34)cc2)C1=O	inactive	
COc1ccc(/C=N/Nc2nc(-c3ccc(C)cc3)c(C#N)c(=O)[nH]2)cc1	inactive	
COc1ccc(N2C(=O)c3ccccc3NC2c2ccc(OC)c(CN3CCOCC3)c2)cc1 (stereo not given)	2820 nM (active)	
Cc1cc2nc(SCCN3CCOCC3)[nH]c2cc1C	3980 nM (active)	
Nc1c(N(Cc2ccco2)C(=O)c2cccc(F)c2)c(=O)[nH]c(=O)n1Cc1ccccc1	inactive	
Cc1cccc(NC(=O)NC(=S)NC(=O)c2ccccc2)c1	inactive	
Cc1ccc(Nc2nc(N3CCOCC3)nc(N3CCOCC3)n2)cc1Cl	inactive	
NS(=O)(=O)c1ccccc1NC(=O)c1c(O)c2ccccc2[nH]c1=O	562 nM (active)	
Nc1c(C(=O)NCc2ccccc2)sc2nc3c(cc12)C(=O)CCC3	inactive	
COc1ccc(N2CCN(C(=O)c3ccc4c(Cl)c5c(nc4c3)CCCC5)CC2)cc1	inactive	
Cc1nn(-c2ccc([N+](=O)[O-])cc2)c(N)c1-c1ccccc1	1580 nM (active)	

Compound	Potency	activation
CCOc1cc(/C=C/C(=O)OCC(=O)NCCN2C(=O)CSC2=O)ccc1OCC(C)C	inactive	
O=C(Nc1nnc(C2CC2)s1)c1ccccn1	1120 nM (active)	
O=C(CN1CCCSc2ccccc21)N1CCN(S(=O)(=O)c2ccccc2)CC1	inactive	
CO[C@H]1[C@@H]2C=CO[C@@H](O[C@H]3O[C@@H](CO)[C@H](O)[C@@H](O)[C@@H]3O)[C@@H]2[C@@]2(CO)O[C@@H]12	inactive	
C/C(=N\O)C1(C)N(O)C(C)(C)C(c2ccc(Br)cc2)=[N+]1[O-] (stereo not given)	inactive	
CC(C(=O)Nc1ccc(S(=O)(=O)N2CCCC2)cc1)N(C)Cc1ccc(F)cc1 (stereo not given)	inactive	
Cc1ccccc1Nc1nc(N)nc(CSc2ccccc2)n1	1260 nM (active)	
Cc1cccc(-c2noc(-c3ccc(F)cc3)n2)c1	100 nM (active)	
COc1cc(/C=N/NC(=O)c2ccc(N3CCCC3=O)cc2)ccc1O	2510 nM (active)	
COc1ccc2oc(=O)c(C(=O)N3CCCC3)cc2c1	inactive	
Cc1ccccc1N/N=C/c1ccc(N2CCOCC2)cc1	3160 nM (active)	
Cc1ccc(-c2nc3c(cnn3-c3ccccc3)c(=O)o2)cc1	inactive	
COC(=O)CSc1nc(C)c2ccc(OC)cc2n1	inactive	
O=C(NCCCN1CCN(c2ccc(F)cc2)CC1)Nc1ccc([N+](=O)[O-])cc1	inactive	
CC(=O)Nc1ccc(C(=O)Nc2nc(-c3cc(C)n(Cc4ccccc4)c3C)cs2)cc1	inactive	
Cc1cc(C)nc(Nc2n[nH]c(-c3ccccc3N)n2)n1	447 nM (active)	
COc1cccc(NC(=O)CN(C)C(=O)c2cc(C3CC3)nn2-c2ccccc2)c1	inactive	
COc1ccc(/C=N/NC(=O)c2ccc3c(c2)OCCO3)c(OC)c1	inactive	
Cc1cc(Cl)ccc1OCc1nc(-c2ccncc2)no1	2820 nM (active)	
CCOc1ccc(N2C(=O)CSC2=NC#N)cc1	inactive	
COCCNC(=O)c1ccc2nc(Cc3ccc(OC)c(OC)c3)oc2c1	inactive	
COc1ccc(N=C(C)c2sc3ccccc3c2O)cc1	708 nM (active)	

Compound	Potency	activation
CC(C)c1ccc(S(=O)(=O)N2CCN(C(C)C(=O)NC3CCCC3)CC2)cc1 (stereo not given)	inactive	
CCCN(CC(=O)Nc1ccccc1C)C(=O)c1ccc2[nH]c3c(c2c1)CC(C)CC3 (stereo not given)	inactive	
COc1ccc(S(=O)(=O)N2CCC(C(=O)N3CCCC3)CC2)cc1C	inactive	
CCOC(=O)C1=C(COC(=O)[C@H](C)NS(=O)(=O)c2ccccc2F)NC(=O)NC1C (stereo not given in full)	inactive	
CC(=O)Oc1ccc(-c2cccc(C(=O)N3CCCCC3)c2)cc1	inactive	
CCOC(=O)CSc1nnc(-c2ccc([N+](=O)[O-])cc2)o1	inactive	
CCN(CC(=O)Nc1c(F)cccc1F)C(=O)c1cnc(C)cn1	inactive	
CCOC(=O)c1c(C)[nH]c(C2=NNC(=NC(C)COC)SC2)c1C (stereo not given)	1580 nM (active)	
CC(C)CC(=O)NC(=S)NCc1ccccc1	inactive	
O=C(Nc1ccn(Cc2ccccc2)n1)c1cccc(F)c1	3980 nM (active)	
Cc1ccc(NC(=O)CNCc2ccccn2)cc1S(=O)(=O)N(C)C	inactive	
Cc1ccc(S(=O)(=O)N2CCOCC2)cc1NC(=O)COC(=O)c1cnccn1	inactive	
O=C(CSc1nnnn1C1CCCC1)N1CCCCC1	3550 nM (active)	
O=C(O)c1ccc2c(c1)C(=O)N(c1ccc(/C=C/C(=O)c3ccccc3)cc1)C2=O	inactive	
Cc1cc(/C=C2/NC(=O)NC2=O)c(C)n1-c1cccnc1	inactive	
CCCCC/C=C/C1=CC(=O)C[C@H](c2ccc(Cl)cc2)C1	inactive	
CC1CCCN(c2ccc(C(=O)NCCc3ccccc3)cn2)C1 (stereo not given)	3160 nM (active)	
O=C(N/N=C/c1ccc2c(c1)OCO2)C(=O)N1CCCC1	inactive	
O=[N+]([O-])c1ccc2c(c1)Nc1nc3ccccc3nc1N2	inactive	
CC(NC(=O)c1ccc(S(=O)(=O)Nc2ccccc2)cc1)c1ccc(S(N)(=O)=O)cc1 (stereo not given)	inactive	
CCC(C)NC(=O)c1ccc(NC(=O)CC2SC(N3CCCCC3)=NC2=O)cc1 (stereo not given)	inactive	
CC(=O)c1sc(N)nc1C	inactive	
